Common to all, as to assay: NCI-60 one-dose screen, 48 h (100 = growth as untreated, 0 = no growth, -100 = all killed)
One assay relates to HCT-15 colon. Conditions: 10 µM.
The next assay concerns HT29 colon. The note with it: 10 µM.
In a further assay the test system is SNB-19 CNS. Conditions: 10 µM.
The next assay has as its system U251 CNS. Conditions: 10 µM unless noted.
In a further assay the test system is PC-3 prostate. The note with it: 10 µM.
A further assay has as its system SK-MEL-5 melanoma. The note with it: 10 µM unless noted.
The test system of a further assay is UACC-62 melanoma.
The test system of another assay is LOX IMVI melanoma. Conditions: 10 µM unless noted.
The subject of another assay is SK-MEL-28 melanoma. The note with it: 10 µM.
For the next assay, the system named is SNB-75 CNS. Conditions: 10 µM.

Several values for one entry are separate records, joined by “and”; a condition that tells them apart may be missing. Equal values may be shown once. About 83,000 compounds went through this panel and 20% of them were active in at least one assay; those are over-represented in the sample as a whole.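 Compound tested at a single concentration for 48 hours in 96-well plates; a percent growth value below 10 was scored as active.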 A number with no mark means an inactive call. Activity calls are given as the source filed them.

Consider `Cc1cc(O)c(C(C)C)cc1Cl`, for which the growth with HCT-15 colon is 106%; in the assay on HT29 colon, 103%; with SNB-19 CNS it was 103%; with U251 CNS, 101%; in the assay with PC-3 prostate it was 101%; in the assay on SK-MEL-5 melanoma it was 103%. The growth with UACC-62 melanoma (10 µM) was 103%; with LOX IMVI melanoma, 98.3%; with SK-MEL-28 melanoma, 105%.
Turning to `CCCCCCCCCCCCCCCCCCOCC(COP(=O)([O-])OCC[N+](C)(C)C)OC` (centres undefined), the growth in the assay on HCT-15 colon was 61%; in the assay with HT29 colon, 37.7%; in the assay with SNB-19 CNS it was 80.8%; in the assay on U251 CNS, 72.4%; in the assay with PC-3 prostate, 29.5%; with SK-MEL-5 melanoma, 62.5%. Further, the growth was 73.3% with UACC-62 melanoma (10 µM) and 84.6% in the assay with LOX IMVI melanoma.
Regarding `COc1cccc2c1C(=O)c1c(O)c3c(c(O)c1C2=O)C[C@@](O)(C(C)=O)C[C@@H]3OC1CC(N)C(O)C(C)O1` (some centres undefined), the growth in the assay on HCT-15 colon is 3.22% (active); in the assay with HT29 colon, 1.89% (active); with SNB-19 CNS it was -9.95% (active); with U251 CNS it was 3.16% (active); in the assay on PC-3 prostate it was -25.8% (active); with SK-MEL-5 melanoma it was -90.5% (active). The growth in the assay with UACC-62 melanoma (10 µM) was -71.8% (active); in the assay on UACC-62 melanoma (50 µM) it was -98.9% (active) and -100% (active); with LOX IMVI melanoma, 1.63% (active); with SK-MEL-28 melanoma, -51% (active).
With `O=C(/C=C/c1cccnc1)c1ccccc1`, the growth is 63.2% with HCT-15 colon; 14.1% in the assay on HT29 colon; 87.8% in the assay with SNB-75 CNS; 82.8% with SNB-19 CNS; 37.3% in the assay with U251 CNS; 88.1% with PC-3 prostate. The growth with SK-MEL-5 melanoma is 103%; in the assay on UACC-62 melanoma (10 µM), 103%; in the assay with LOX IMVI melanoma, 27.5%; with SK-MEL-28 melanoma it was 102%.
For the compound `CC(=O)Nc1cc(C)ccc1C`, the growth with HCT-15 colon was 101%; in the assay with HT29 colon, 95.3%; in the assay on SNB-75 CNS it was 96.2%; with SNB-19 CNS, 101%; in the assay on U251 CNS it was 101%; in the assay on PC-3 prostate, 106%. For the same compound, the growth in the assay on SK-MEL-5 melanoma was 93.3%; in the assay on UACC-62 melanoma (10 µM), 98.3%; in the assay on LOX IMVI melanoma it was 101%; in the assay on SK-MEL-28 melanoma it was 105%.
Turning to `COC(=O)C1C(O)C(C)C(O)C(C)C=C(C)C2=C3C(=C(C)C(=O)c4c(O)c(c(C)c(OC(C)=O)c43)NC(=O)C(C)=C/C=C\C(C)C(O)C(C)C1O)OCO2` (centres undefined), the growth in the assay with HCT-15 colon was 115%; in the assay on HT29 colon, 114%; in the assay on SNB-75 CNS it was 90%; in the assay with SNB-19 CNS, 109%; with U251 CNS, 110%; in the assay on SK-MEL-5 melanoma, 110%. Also, the growth in the assay on UACC-62 melanoma (10 µM) was 103%; in the assay with LOX IMVI melanoma, 102%; with SK-MEL-28 melanoma it was 118%.
`NC(=O)SCC(=O)NNc1ccccc1`: the growth in the assay with HCT-15 colon was 89.2%; with HT29 colon, 103%; with SNB-75 CNS it was 92.5%; with SNB-19 CNS it was 108%; with U251 CNS, 87.8%; in the assay with PC-3 prostate it was 85.7%. In addition, the growth in the assay with SK-MEL-5 melanoma is 103%; in the assay on UACC-62 melanoma (10 µM), 70.9%; in the assay on LOX IMVI melanoma, 67.1%; in the assay on SK-MEL-28 melanoma, 106%.
Turning to `CCCCCCCCCCSC(=N)N`, the growth in the assay with HCT-15 colon is -4.11% (active); in the assay with HT29 colon it was -27.7% (active); in the assay with SNB-75 CNS, 80.7%; in the assay on SNB-19 CNS, 66.8%; with U251 CNS, 5.37% (active); in the assay with PC-3 prostate, 59%. Further, the growth with SK-MEL-5 melanoma is 50.7%; with UACC-62 melanoma (10 µM), -35% (active); in the assay on LOX IMVI melanoma, 47.8%; in the assay with SK-MEL-28 melanoma, 89.3%.
For `CN(C)C(=S)SC(=S)N(C)C`, the growth was 87.5% and 95.5% in the assay with HCT-15 colon; 82.2% and 59.8% with HT29 colon; 98.7% and 109% with SNB-19 CNS; 96.1% and 97.1% in the assay with U251 CNS; 93.1% and 89.6% in the assay on PC-3 prostate; 92.9% and 99% with SK-MEL-5 melanoma. Further, the growth in the assay with UACC-62 melanoma (10 µM) was 92.1% and 103%; in the assay on LOX IMVI melanoma it was 99.8% and 90.9%; in the assay on SK-MEL-28 melanoma it was 105% and 104%.
Take `O=C(O)COc1ccc(OCC(=O)O)cc1`: the growth in the assay on HCT-15 colon is 71.7%; in the assay with HT29 colon, 5.13% (active); with SNB-75 CNS, -11.9% (active); in the assay with SNB-19 CNS, 8.27% (active); in the assay on U251 CNS, -0.509% (active); in the assay on PC-3 prostate, 31%. In addition, the growth in the assay with SK-MEL-5 melanoma was 2.69% (active); in the assay on UACC-62 melanoma (10 µM), -3.08% (active); with LOX IMVI melanoma, -64.4% (active); in the assay with SK-MEL-28 melanoma it was 53.2%.
Consider `COC(=O)C1=COC(C)C2C[n+]3ccc4c([nH]c5ccccc54)c3CC12` (centres undefined), for which the growth in the assay on HCT-15 colon was 104% and 101%; in the assay with HT29 colon it was 99.4% and 81.3%; in the assay on SNB-19 CNS it was 101% and 90.3%; in the assay with U251 CNS it was 101% and 88.4%; with PC-3 prostate, 92% and 75.7%; in the assay with SK-MEL-5 melanoma it was 100% and 93.6%. Moreover, the growth in the assay with UACC-62 melanoma (10 µM) was 91.1% and 83.1%; in the assay on UACC-62 melanoma (100 µM) it was 52.7% and 32.5%; with LOX IMVI melanoma, 98.9% and 98%; with SK-MEL-28 melanoma, 106% and 103%.
As for `CCN1/C(=C/C=C/C=C/c2sc3ccccc3[n+]2CC)Sc2ccccc21`, the growth in the assay with HCT-15 colon is -20.9% (active); in the assay with HT29 colon it was -66.1% (active); in the assay with SNB-19 CNS it was -5.19% (active); with U251 CNS, -6.94% (active); with PC-3 prostate, 7.09% (active); in the assay with SK-MEL-5 melanoma, -95.4% (active). Also, the values for the growth with UACC-62 melanoma (10 µM), in the assay with LOX IMVI melanoma and with SK-MEL-28 melanoma were -74.6% (active), -57.5% (active) and -56.6% (active), respectively.

Values taken from PubChem BioAssay (NCI).
